Results on 6 compounds are retold here after PubChem BioAssay.

The source made the active and inactive calls.

The test system of assay [1] is Plasmodium falciparum Sir2 (PF13_0152, Sir2A). The assay can be described thus: pfSir2 binders on small-molecule microarrays, primary screen, biochemical, small-molecule microarray, 635 nm fluorescence (AID 1098).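 Note: score merges spot fluorescence intensity with its signal-to-noise ratio.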 The note with it: small-molecule microarray binding, fluorescence 635 nm; higher = more signal.
Assay [2] in a line: small-molecule microarray binders of probe aDKK1, primary screen, biochemical, biotinylated probe, 635/667 nm fluorescence (AID 1099).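 Note: score merges 667nm spot fluorescence with signal to noise across triplicate slides.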 The note with it: higher = more signal.
Assay [3] is described as follows: small-molecule microarray binders of probe aCHRDL2, primary screen, biochemical, biotinylated probe, 635/667 nm fluorescence (AID 1100). The note with it: higher = more signal.
Assay [4] in a line: splicing luciferase reporter signal modulators, primary screen, spliceosome inhibition project, cell-based, HEK293, splice +/- reporter (AID 1101).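 Note: HEK293 cells carrying a splicing-competent luciferase reporter gene; test concentration not given here.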 The note with it: luminescence, 24 h, higher = more signal, called active from +8 up or from −8 down. Background: A reporter such as luciferase makes a cellular process visible.
In assay [5] the target is Fibroblast growth factor 10 (Homo sapiens) (UniProt O15520). The assay can be described thus: FGF10 binders on small-molecule microarrays, primary screen, biochemical, small-molecule microarray, 635 nm fluorescence (AID 1102). The note with it: FGF10 binding, fluorescence 635 nm, higher = more signal.
For assay [6], the system named is glycogen synthase kinase-3 (GSK3A per assay name; protocol says GSK3B). Nature of the assay: GSK3 binders on small-molecule microarrays, primary screen, biochemical, small-molecule microarray, 635 nm fluorescence, GSK3A (AID 1103). Note: the record names both GSK3A and GSK3B. The note with it: small-molecule microarray binding, fluorescence 635 nm; higher = more signal.
In assay [7] the target is Epidermal growth factor receptor (Homo sapiens) (UniProt P00533). Nature of the assay: EGFR binders on small-molecule microarrays, primary screen, biochemical, small-molecule microarray, 635 nm fluorescence (AID 1104).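 Note: score merges 667 nm emission intensity with spot signal to noise over triplicate slides.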 The note with it: EGFR binding, higher = more signal.
In assay [8] the target is Follistatin-related protein 3 (Homo sapiens) (UniProt O95633). The assay can be described thus: FSTL3 binders on small-molecule microarrays, primary screen, biochemical, small-molecule microarray, 635 nm fluorescence (AID 1105).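 Note: score merges emission near 667 nm and signal to noise per printed spot across three slides.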 The note with it: FSTL3 binding, higher = more signal.
The target in assay [9] is Dickkopf-related protein 1 (Homo sapiens) (UniProt O94907). Nature of the assay: DKK1 binders on small-molecule microarrays, primary screen, biochemical, small-molecule microarray, 635 nm fluorescence scan (AID 1106).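 Note: score merges emission near 667 nm with signal to noise over three replicate slides.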 The note with it: DKK1 binding, higher = more signal.
The test system of assay [10] is Inhibin beta A chain (activin A). The assay can be described thus: INHBA (activin A) binders on microarrays, primary screen, biochemical, small-molecule microarray, 635 nm fluorescence scan (AID 1107).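 Note: mouse activin A protein probed at 4.33 µg/mL on printed slides; score merges bound-protein fluorescence near 667 nm with spot signal-to-noise.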 The note with it: small-molecule microarray binding, higher = more signal.
Assay [11] relates to Human papillomavirus type 1a protein E7 (residues 44-93). Nature of the assay: HPV1a E7 fragment binders on microarrays, primary screen, biochemical, small-molecule microarray, residues 44-93, 635 nm fluorescence (AID 1108).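 Note: E7 fragment applied at 1 µg/mL in TBST for 1 h at 4 C; score combines spot fluorescence with its signal to noise ratio.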 The note with it: small-molecule microarray binding, fluorescence 635 nm; higher = more signal.
Assay [12] in a line: modulators of HCV replicon luciferase signal, primary screen, HCV replication inhibitor project, Huh7 cells, luciferase reporter (AID 1109).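 Note: huh7 hepatoma cells harbouring a luciferase neomycin HCV replicon reporter; luciferase luminescence as measure of HCV replicon replication; test concentration not given here.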 The note with it: 48 h, higher = more signal. On the technique in general: In antiviral work, replicon cells carry a viral genome segment that copies itself.
Assay [13] addresses Left-right determination factor 2 (Homo sapiens) (UniProt O00292). The assay can be described thus: LEFTY2 binders on small-molecule microarrays, primary screen, biochemical, small-molecule microarray, 635 nm fluorescence scan (AID 1110). The note with it: LEFTY2 binding, higher = more signal.
For assay [14], the target named is Calmodulin-1 (Homo sapiens) (UniProt P0DP23). Nature of the assay: CALM1 binders on microarrays, EGTA buffer, profiling panel, biochemical, small-molecule microarray, Cy5-labelled CALM1 (AID 1111).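 Note: labelled calmodulin applied in Tris saline Tween buffer holding calcium plus EGTA and DTT.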 The note with it: Cy5-CALM1 binding fluorescence, higher = more signal.
Assay [15] shares this target. Nature of the assay: calcium-bound CALM1 binders on microarrays, profiling panel, artefact control for SMM control-protein annotation, biochemical, small-molecule microarray, Cy5-labelled CALM1, plus calcium (AID 1112).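 Note: score merges spot fluorescence with signal to noise from triplicate slides.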 The note with it: Cy5-CALM1 binding fluorescence, higher = more signal.
Assay [16] is described as follows: small-molecule microarray binders of probe aWnt5a, primary screen, biochemical, biotinylated probe, 635/667 nm fluorescence (AID 1113).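 Note: score merges 667 nm fluorescence intensity with signal-to-noise per printed feature.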 The note with it: higher = more signal.
The nature of assay [17]: small-molecule microarray binders of probe aShh, primary screen, biochemical, biotinylated probe, 635/667 nm fluorescence (AID 1114).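 Note: probe is biotin-labelled aShh protein from a stem cell growth factor screen; measures binding of labelled protein to compounds printed on the slide; score merges feature fluorescence at 667 nm with signal-to-noise.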 The note with it: higher = more signal.
Assay [18] is described as follows: small-molecule microarray binders of probe aNog, primary screen, biochemical, biotinylated probe, 635/667 nm fluorescence (AID 1115).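 Note: probe is biotinylated aNog protein used at 0.15 µg/mL for 1 h at 4 C; z-score combines 667 nm fluorescence of each spot with its signal to noise.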 The note with it: higher = more signal.
For assay [19], the target named is Torsin-1A-interacting protein 1 (Homo sapiens) (UniProt Q5JTV8). The assay can be described thus: LAP1 binders from COS7 cell lysate, primary screen, small-molecule microarray, 635/667 nm fluorescence (AID 1116). The note with it: COS7-hLAP1 lysate binding, 635 nm fluorescence, higher = more signal.
In assay [20] the target is Alpha-bungarotoxin (Bungarus multicinctus) (UniProt P60615). The assay can be described thus: alpha-bungarotoxin binders on microarray, profiling panel, artefact control for SMM control protein annotation, biochemical, small-molecule microarray, Alexa647 label, 635/667 nm fluorescence (AID 1117). The note with it: alpha-BTX-A647 binding fluorescence, higher = more signal.
Alpha-bungarotoxin (Bungarus multicinctus), sequence (P60615 whole entry, looked up): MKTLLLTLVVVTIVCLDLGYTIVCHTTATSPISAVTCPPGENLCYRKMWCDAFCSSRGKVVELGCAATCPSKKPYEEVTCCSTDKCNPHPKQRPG

Dickkopf-related protein 1 (Homo sapiens), sequence (O94907 whole entry, looked up): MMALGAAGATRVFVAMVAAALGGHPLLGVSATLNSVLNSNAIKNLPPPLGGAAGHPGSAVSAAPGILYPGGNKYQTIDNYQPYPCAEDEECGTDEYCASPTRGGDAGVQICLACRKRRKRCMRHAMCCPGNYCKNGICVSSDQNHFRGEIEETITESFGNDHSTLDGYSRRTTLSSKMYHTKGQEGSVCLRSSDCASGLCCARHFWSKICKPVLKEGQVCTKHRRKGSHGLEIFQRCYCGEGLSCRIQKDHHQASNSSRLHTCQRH
Torsin-1A-interacting protein 1 (Homo sapiens), sequence (Q5JTV8 whole entry, looked up): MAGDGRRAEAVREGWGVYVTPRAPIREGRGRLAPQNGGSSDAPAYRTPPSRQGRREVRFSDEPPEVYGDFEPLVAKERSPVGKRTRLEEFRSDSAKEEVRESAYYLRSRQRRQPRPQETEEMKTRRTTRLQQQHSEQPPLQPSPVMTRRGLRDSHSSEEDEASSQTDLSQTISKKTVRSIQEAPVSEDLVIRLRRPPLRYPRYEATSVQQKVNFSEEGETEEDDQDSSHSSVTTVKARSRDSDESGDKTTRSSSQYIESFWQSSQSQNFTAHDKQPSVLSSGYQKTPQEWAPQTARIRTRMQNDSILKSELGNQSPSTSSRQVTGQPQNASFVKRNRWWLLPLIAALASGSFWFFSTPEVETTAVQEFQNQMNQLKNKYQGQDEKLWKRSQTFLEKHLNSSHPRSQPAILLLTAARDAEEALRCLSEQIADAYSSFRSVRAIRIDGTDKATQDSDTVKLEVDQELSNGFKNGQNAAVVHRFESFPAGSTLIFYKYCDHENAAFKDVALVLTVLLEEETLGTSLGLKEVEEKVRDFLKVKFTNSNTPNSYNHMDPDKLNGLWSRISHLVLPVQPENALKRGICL
Left-right determination factor 2 (Homo sapiens), sequence (O00292 whole entry, looked up): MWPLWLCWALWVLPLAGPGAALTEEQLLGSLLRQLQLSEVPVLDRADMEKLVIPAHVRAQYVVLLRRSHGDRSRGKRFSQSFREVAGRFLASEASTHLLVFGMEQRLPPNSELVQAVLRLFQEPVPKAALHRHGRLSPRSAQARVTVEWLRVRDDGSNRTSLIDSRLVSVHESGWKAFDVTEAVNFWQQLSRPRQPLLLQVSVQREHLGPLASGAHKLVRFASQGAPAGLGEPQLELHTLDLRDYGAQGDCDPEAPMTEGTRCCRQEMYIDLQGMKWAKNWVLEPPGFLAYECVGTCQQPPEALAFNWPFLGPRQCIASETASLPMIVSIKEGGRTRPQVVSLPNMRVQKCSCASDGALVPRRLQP
Fibroblast growth factor 10 (Homo sapiens), sequence (O15520 whole entry, looked up): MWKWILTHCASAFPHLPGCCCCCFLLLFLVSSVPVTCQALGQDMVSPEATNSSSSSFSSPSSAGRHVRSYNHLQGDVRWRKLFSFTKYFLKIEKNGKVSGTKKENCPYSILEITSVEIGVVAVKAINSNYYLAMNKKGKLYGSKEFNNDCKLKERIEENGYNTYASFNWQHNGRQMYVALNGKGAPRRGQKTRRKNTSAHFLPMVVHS
Epidermal growth factor receptor (Homo sapiens), sequence (P00533 whole entry, looked up): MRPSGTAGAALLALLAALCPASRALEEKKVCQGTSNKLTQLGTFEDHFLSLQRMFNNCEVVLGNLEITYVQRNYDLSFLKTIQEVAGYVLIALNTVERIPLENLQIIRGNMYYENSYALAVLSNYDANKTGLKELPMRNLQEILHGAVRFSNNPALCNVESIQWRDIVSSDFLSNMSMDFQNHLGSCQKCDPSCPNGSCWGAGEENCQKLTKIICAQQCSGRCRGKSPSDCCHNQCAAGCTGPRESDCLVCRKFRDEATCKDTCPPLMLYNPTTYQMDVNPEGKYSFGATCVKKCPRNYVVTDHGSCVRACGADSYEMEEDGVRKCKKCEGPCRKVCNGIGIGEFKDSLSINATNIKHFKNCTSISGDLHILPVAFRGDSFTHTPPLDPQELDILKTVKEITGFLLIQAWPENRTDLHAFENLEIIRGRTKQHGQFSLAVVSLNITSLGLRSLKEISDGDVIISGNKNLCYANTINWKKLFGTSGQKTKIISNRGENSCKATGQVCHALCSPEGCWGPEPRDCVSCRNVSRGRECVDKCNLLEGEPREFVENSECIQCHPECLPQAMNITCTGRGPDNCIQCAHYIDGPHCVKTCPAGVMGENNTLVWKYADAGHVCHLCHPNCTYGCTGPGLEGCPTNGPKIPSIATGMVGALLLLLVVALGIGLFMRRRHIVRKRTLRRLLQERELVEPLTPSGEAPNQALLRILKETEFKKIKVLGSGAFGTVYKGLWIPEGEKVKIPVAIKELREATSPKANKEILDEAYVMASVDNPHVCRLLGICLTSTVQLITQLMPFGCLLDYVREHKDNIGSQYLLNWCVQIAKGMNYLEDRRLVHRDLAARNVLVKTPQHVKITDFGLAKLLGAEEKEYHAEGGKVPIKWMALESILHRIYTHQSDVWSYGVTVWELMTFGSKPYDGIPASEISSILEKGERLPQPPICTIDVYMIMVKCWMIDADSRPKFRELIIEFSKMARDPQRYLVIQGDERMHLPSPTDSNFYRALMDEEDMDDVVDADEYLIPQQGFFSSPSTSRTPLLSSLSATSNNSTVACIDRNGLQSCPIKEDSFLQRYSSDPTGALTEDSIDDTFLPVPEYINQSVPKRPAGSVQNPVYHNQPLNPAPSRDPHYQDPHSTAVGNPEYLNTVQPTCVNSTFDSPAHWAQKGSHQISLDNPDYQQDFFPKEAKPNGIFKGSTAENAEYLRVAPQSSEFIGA
Follistatin-related protein 3 (Homo sapiens), sequence (O95633 whole entry, looked up): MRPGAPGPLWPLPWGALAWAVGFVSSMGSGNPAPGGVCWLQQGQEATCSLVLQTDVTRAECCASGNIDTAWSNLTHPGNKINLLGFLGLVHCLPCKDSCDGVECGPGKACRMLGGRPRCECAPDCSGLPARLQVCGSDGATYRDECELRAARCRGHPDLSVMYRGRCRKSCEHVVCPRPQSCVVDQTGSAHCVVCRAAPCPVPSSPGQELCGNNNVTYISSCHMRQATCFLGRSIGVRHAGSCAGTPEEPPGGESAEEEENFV

`C[N+](C)(C)CCCC[C@@H]1NC(=O)[C@@H]2C[C@H](C(=O)NCCCCCN)[C@H](c3ccc(O)cc3)N2C1=O`: the composite z-score in assay [1] amounted to 1.55; in assay [2] it was 1.16; in assay [3], 0.808; in assay [5], 1.42; in [6], 1.29; in assay [7], 0.024. Besides, the composite z-score in assay [8] amounted to 0.878; in assay [9], 0.308; in assay [10] it was 0.199; in assay [11], 1.34; in assay [13], 1.24; in assay [14], 2.08. Besides, the composite z-score in assay [15] is 1.12; in assay [16], 0.0775; in assay [17], -0.167; in [18], 1.57; in [19] it was 1.29; in [20], 2.13. For the same compound, the z-score in assay [4] was -1.1 (inactive); in assay [12], 0.0633.
`CN(C)CCCCCCNC(=O)[C@@H]1C[C@@H]2C(=O)N[C@@H](CCCC[N+](C)(C)C)C(=O)N2[C@@H]1c1ccc(O)cc1`: the composite z-score in assay [1] is 0.626; in assay [2], -0.0429; in assay [3], -0.397; in assay [5], 0.421; in [6] it was 0.467; in assay [7] it was -0.144. The composite z-score in assay [8] is 0.0663; in assay [9] it was 1.61; in assay [10], -0.181; in [11], -1.27; in [13], 0.839; in assay [14], -1.01. Further, the composite z-score in assay [15] was -0.702; in assay [16], -0.216; in assay [17], -0.358; in assay [18], -0.277; in [19] it was 0.964; in assay [20] it was 0.257. In addition, the z-score in [4] was -0.0575 (inactive); in [12], 1.61.
`CC(C)[Si](C#CCCCC#N)(Oc1ccccc1Br)C(C)C`: the composite z-score is 0.436 in [1]; -0.288 in [2]; -0.536 in assay [3]; 0.361 in [5]; 0.693 in assay [6]; 0.216 in assay [7]. Besides, the composite z-score in assay [8] was 0.58; in assay [9] it was -0.108; in assay [10], 0.32; in assay [11], 0.845; in [13] it was 0.0224; in assay [14], -0.154. Moreover, the composite z-score in [15] was -0.159; in [16] it was -0.0512; in assay [17], -0.0553; in [18] it was -0.213; in assay [19], 0.528; in assay [20] it was 0.453. The z-score was -0.542 (inactive) in assay [4] and -0.071 in [12].
As for `C=C(CCCC)C(=O)CC[C@H](OC(=O)c1cccnc1)c1ccc(OCCO)cc1`, the composite z-score was 0.142 in assay [1]; -0.117 in assay [2]; 0.27 in [3]; -0.0659 in [5]; -0.0084 in [6]; -0.317 in [7]. Besides, the composite z-score was -0.173 in [8]; 0.183 in assay [9]; 0.877 in [10]; -0.574 in assay [11]; -0.327 in assay [13]; -0.556 in [14]. Further, the composite z-score was -0.736 in [15]; -0.0455 in assay [16]; 0.296 in assay [17]; 0.406 in assay [18]; 0.656 in assay [19]; 0.551 in assay [20]. Also, the z-score in assay [4] was 0.98 (inactive); in assay [12], -3.61.
With `CCCC[C@@H]1C[C@H]1[C@@H](NC(=O)c1cccnc1)c1ccc(Cl)cc1`, the composite z-score in assay [1] was -1.89; in assay [2], 0.636; in assay [3] it was 1.38; in assay [5], -2.18; in assay [6] it was -2.37; in [7], -2.19. Further, the composite z-score in assay [8] is -2.37; in assay [9], -2.48; in [10] it was 0.0159; in assay [11] it was -1.05; in assay [13], -2.99; in [14] it was 0.867. In addition, the composite z-score in assay [15] is 1.69; in [16] it was -0.191; in [17], -0.509; in assay [18], 0.526; in assay [19], -0.553; in assay [20], -1.36. Moreover, the z-score in assay [4] is -2.46 (inactive); in [12], -2.14.
As for `O=C1OCC=C[C@H]2OC34C=CCN(Cn5nnc6ccccc65)C(=O)[C@H]3N(CCCCCO)C(=O)[C@@H]4[C@@H]12` (stereo not given in full), the composite z-score is 0.665 in assay [1]; 0.26 in assay [2]; 0.586 in assay [3]; -0.658 in assay [5]; -0.614 in assay [6]; -1.31 in assay [7]. Besides, the composite z-score was -0.77 in [8]; -1.29 in assay [9]; -0.212 in [10]; -0.129 in assay [11]; -1.3 in [13]; -0.497 in [14]. Also, the composite z-score in [15] is 0.0598; in assay [16], 0.184; in assay [17] it was -0.209; in assay [18], 0.105; in assay [19], 3.17; in assay [20], -0.464. Moreover, the figures for the z-score in assay [4] and in assay [12] were -0.313 (inactive) and -0.0996, respectively.
